Laboratory results from PubChem BioAssay (Tox21).
Results filed as inconclusive are left out. Activity calls are given as the source filed them. Unless noted, calls follow the shape of the full dose curve.

Experiments:
[1] = Nuclear factor erythroid 2-related factor 2/antioxidant responsive element (Nrf2/ARE) small molecule agonists: qHTS cell viability counter screen in human keratinocytes (AID 1919968; active = well fitted curve in the direction sought with a large enough effect in the repeat runs; an effect the other way counts as inactive or inconclusive; also: nearly all actives have a fitted effect of over 55% in size; also: potency is read from the fitted curve at half-maximal effect)
How it was run: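 HaCaT ARE reporter line, 1,500 cells/well; 5 h settle, 37 C/5% CO2; cpd in DMSO pinned; 23 h exposure; CellTiter-Fluor, 1 h; fluorescence.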

[2] = Nuclear factor erythroid 2-related factor 2/antioxidant responsive element (Nrf2/ARE) small molecule agonists: luciferase reporter gene qHTS assay in human keratinocytes (AID 1919969); also: nearly all actives have a fitted effect of over 35% in size; also: potency is read from the fitted curve at half-maximal effect
[3] = target: Gonadotropin-releasing hormone receptor (Homo sapiens) (UniProt P30968); assay: Human gonadotropin-releasing hormone receptor (GnRHR) small molecule agonists, calcium flux assay in GnRHR-HEK293 cells (AID 1920063); also: nearly all actives have a fitted effect of over 35% in size; also: potency is read from the fitted curve at half-maximal effect
Chain of Gonadotropin-releasing hormone receptor (Homo sapiens) (P30968 whole entry, looked up): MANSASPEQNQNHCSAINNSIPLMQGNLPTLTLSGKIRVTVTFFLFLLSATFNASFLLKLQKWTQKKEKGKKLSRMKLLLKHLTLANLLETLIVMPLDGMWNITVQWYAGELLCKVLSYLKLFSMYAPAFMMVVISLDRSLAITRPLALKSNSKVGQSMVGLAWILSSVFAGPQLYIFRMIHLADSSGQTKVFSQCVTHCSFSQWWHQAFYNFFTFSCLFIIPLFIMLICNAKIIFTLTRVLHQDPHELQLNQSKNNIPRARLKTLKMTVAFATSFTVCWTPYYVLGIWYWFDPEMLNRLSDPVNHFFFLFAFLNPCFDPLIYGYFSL
How it was run: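 GnRHR-HEK293, 1500 cells/well, 18 h 37 C/5% CO2; Ca dye 1 h 37 C; cpd pinned (DMSO), agonist mode; kinetic FL 480/540, 3 min, 1 s reads; 15 conc, n=3.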

[4] = target: KiSS-1 receptor (Homo sapiens) (UniProt Q969F8); assay: Human kisspeptin (KISS1R) small molecule agonists, calcium flux assay in KISS1R-HEK293 cells (AID 1920064; active = well fitted curve in the direction sought with a large enough effect in the repeat runs; an effect the other way counts as inactive or inconclusive)
Chain of KiSS-1 receptor (Homo sapiens) (Q969F8 whole entry, looked up): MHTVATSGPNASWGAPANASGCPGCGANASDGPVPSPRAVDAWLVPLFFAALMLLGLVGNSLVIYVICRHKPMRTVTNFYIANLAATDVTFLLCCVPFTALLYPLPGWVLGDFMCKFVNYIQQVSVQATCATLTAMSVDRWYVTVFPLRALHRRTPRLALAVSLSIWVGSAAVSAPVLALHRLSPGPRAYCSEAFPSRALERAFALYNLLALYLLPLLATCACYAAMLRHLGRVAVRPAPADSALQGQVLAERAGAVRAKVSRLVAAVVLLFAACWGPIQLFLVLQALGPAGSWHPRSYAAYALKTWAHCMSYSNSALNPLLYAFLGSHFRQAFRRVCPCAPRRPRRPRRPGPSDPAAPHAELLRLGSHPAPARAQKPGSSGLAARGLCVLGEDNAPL
How it was run: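 Stable human KISS1R HEK293 line; 18 h plating, 37 C/5% CO2; calcium dye 1 h 37 C; compound pin transfer; kinetic fluorescence Ex/Em 480/540, 3 min.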

[5] = p53 small molecule agonists, cell-based qHTS assay with rat liver microsomes (AID 1963578)
How it was run: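 p53RE-bla cells, 4,000/well, pre-incubated 5 h, then given compounds plus rat liver microsomes (0.5 mg/mL final) and NADPH (0.5 mg/mL final). Incubation 16 h at 37 C; beta-lactamase reporter read by LiveBLAzer fluorescence after 2 h at room temperature.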

[6] = p53 small molecule agonists, cell-based qHTS assay with rat liver microsomes: qHTS cell viability counter screen (AID 1963580); also: nearly all actives have a fitted effect of over 45% in size
How it was run: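 In HCT-116 cells carrying a p53 response element-bla reporter, compounds were metabolically activated in situ by rat liver microsomes with NADPH over 16 h. Cell ATP content then served as the cytotoxicity measure.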

[7] = p53 small molecule agonists, cell-based qHTS assay: qHTS cell viability counter screen (AID 1963581); also: nearly all actives have a fitted effect of over 45% in size
How it was run: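 HCT-116 p53RE-bla cells, 4,000/well, plated 5 h before compound pin transfer; 16 h at 37 C; bla substrate 2 h RT; then CellTiter-Glo, 30 min RT, luminescence.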

[8] = p53 small molecule agonists, cell-based qHTS assay (AID 1963582; active = well fitted activation curve with a large enough effect in the signal ratio in the repeat runs, not every such curve was filed as active; the % refers to the signal ratio)
How it was run: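 Reporter line: p53RE-bla. Pre-incubation 5 h, 37 C, 5% CO2; compound (DMSO, pin tool) 16 h, 37 C; B/G FRET substrate 2 h RT; fluorescence intensity read.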

[9] = target: 5-hydroxytryptamine receptor 2A (Homo sapiens) (UniProt P28223); assay: 5-hydroxytryptamine receptor 2A (HTR2A) small molecule agonists, cell-based qHTS assay (AID 1963587); also: nearly all actives have a fitted effect of over 30% in size; also: potency is read from the fitted curve at half-maximal effect
Chain of 5-hydroxytryptamine receptor 2A (Homo sapiens) (P28223 whole entry, looked up): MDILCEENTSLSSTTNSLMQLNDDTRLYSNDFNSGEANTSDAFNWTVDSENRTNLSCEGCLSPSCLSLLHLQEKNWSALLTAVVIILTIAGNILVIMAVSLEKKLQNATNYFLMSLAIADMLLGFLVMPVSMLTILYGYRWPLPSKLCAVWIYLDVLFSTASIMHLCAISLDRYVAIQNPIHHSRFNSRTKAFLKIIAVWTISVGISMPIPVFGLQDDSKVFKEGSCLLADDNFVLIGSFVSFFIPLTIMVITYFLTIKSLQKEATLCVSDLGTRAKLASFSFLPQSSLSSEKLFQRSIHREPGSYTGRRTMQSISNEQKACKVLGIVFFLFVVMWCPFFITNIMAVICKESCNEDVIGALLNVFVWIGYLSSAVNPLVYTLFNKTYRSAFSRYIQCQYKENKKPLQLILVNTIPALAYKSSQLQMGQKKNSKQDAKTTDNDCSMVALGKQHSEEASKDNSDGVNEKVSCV
How it was run: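 HTR2A-CHO cells, plated 18 h at 37 C/5% CO2, dye-loaded 1 h at 37 C; compounds in DMSO added by pin tool (agonist mode). Intracellular calcium flux read as kinetic fluorescence on FDSS over 2 min at 1 s intervals.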

[10] = target: Muscarinic acetylcholine receptor M1 (Homo sapiens) (UniProt P11229); assay: Cholinergic receptor muscarinic 1 (CHRM1) small molecule antagonists, cell-based qHTS assay (AID 1963588); also: nearly all actives have a fitted effect of over 40% in size
Chain of Muscarinic acetylcholine receptor M1 (Homo sapiens) (P11229 whole entry, looked up): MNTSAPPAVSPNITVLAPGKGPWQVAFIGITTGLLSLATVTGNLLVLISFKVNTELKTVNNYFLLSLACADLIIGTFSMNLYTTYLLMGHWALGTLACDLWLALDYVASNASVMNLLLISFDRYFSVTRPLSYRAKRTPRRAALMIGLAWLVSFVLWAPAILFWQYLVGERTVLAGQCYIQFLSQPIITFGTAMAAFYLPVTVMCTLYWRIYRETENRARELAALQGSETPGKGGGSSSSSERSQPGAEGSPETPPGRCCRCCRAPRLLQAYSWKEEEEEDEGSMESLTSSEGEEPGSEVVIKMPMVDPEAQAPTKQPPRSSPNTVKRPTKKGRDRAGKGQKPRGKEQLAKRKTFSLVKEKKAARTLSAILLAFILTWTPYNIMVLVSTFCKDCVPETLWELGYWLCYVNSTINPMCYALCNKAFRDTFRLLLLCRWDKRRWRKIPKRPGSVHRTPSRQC
How it was run: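 CHRM1-CHO calcium-flux assay, antagonist mode. Cells were seeded 18 h, dye-loaded 1 h at 37 C and given compound for 5 min at RT, then acetylcholine was added at 50nM. FDSS fluorescence was read 3 min; 15 concentrations, three runs.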

[11] = target: Muscarinic acetylcholine receptor M1 (Homo sapiens) (UniProt P11229); assay: Cholinergic receptor muscarinic 1 (CHRM1) small molecule agonists, cell-based qHTS assay (AID 1963589); also: nearly all actives have a fitted effect of over 35% in size
How it was run: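 Human M1 in stable CHO line; 18 h plating, 1 h dye load 37 C; cpd added (agonist mode); Ca2+ fluorescence kinetic read, 1 s intervals; 15 conc, 3 runs.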

[12] = cAMP Responsive Elements (CRE) small molecule agonists, cell-based qHTS assay (AID 1963590)
How it was run: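 HEK 293T CRE-bla, 2,000 cells/well, 18 h preincubation 37 C/5% CO2; cpds (DMSO) pinned, 3 h; LiveBLAzer B/G FRET substrate, 2 h RT.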

[13] = cAMP Responsive Elements (CRE) small molecule antagonists, cell-based qHTS assay (AID 1963591; active = well fitted inhibition curve with a large enough effect in the signal ratio in the repeat runs, not every such curve was filed as active; the % refers to the signal ratio)
How it was run: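 Beta-lactamase reporter read by FRET substrate (LiveBLAzer B/G) after 2 h at room temperature. CRE-bla HEK293T cells had received compound plus 0.25 uM (final) NKH477 for 3 h at 37 °C.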

[14] = target: Beta-2 adrenergic receptor (Homo sapiens) (UniProt P07550); assay: Adrenergic beta2 receptor (ADRB2) small molecule antagonists, cell-based qHTS assay (AID 1963592); also: nearly all actives have a fitted effect of over 50% in size; also: potency is read from the fitted curve at half-maximal effect
Chain of Beta-2 adrenergic receptor (Homo sapiens) (P07550 whole entry, looked up): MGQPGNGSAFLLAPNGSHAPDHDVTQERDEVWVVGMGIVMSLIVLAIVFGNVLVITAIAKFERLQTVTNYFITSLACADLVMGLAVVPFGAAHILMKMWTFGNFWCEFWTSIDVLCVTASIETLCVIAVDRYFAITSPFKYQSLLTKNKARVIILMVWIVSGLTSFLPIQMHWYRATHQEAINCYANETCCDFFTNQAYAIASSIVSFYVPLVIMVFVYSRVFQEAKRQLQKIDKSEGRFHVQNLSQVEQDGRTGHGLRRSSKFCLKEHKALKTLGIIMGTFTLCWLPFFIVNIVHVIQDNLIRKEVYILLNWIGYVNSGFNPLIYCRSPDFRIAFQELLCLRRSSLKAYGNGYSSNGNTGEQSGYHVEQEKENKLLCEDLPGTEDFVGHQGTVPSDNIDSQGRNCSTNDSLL
How it was run: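 Cells (CHO, stable ADRB2 overexpression) incubated 18-20hr at 37C; compounds added from DMSO; agonist mix (1nM isoproterenol, 100uM IBMX, 25uM Ro-20-1724) added; 0.5hr RT; d2-cAMP and anti-cAMP-cryptate added; 1hr RT; 665/615 nm read.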

[15] = target: Beta-2 adrenergic receptor (Homo sapiens) (UniProt P07550); assay: Adrenergic beta2 receptor (ADRB2) small molecule agonists, cell-based qHTS assay (AID 1963593);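 also: CHO cells stably overexpressing human ADRB2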
How it was run: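 CHO cells stably over-expressing ADRB2 were plated overnight at 37C, then dosed with compounds plus a stimulation mix containing 100uM IBMX and 25uM Ro-20-1724 for 0.5hr at room temperature. cAMP was measured by HTRF competition, 1hr.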

[16] = target: D(2) dopamine receptor (Homo sapiens) (UniProt P14416); assay: Dopamine D2 receptor (DRD2) small molecule agonists, cell-based qHTS assay (AID 1963594); also: nearly all actives have a fitted effect of over 35% in size; also: potency is read from the fitted curve at half-maximal effect
Chain of D(2) dopamine receptor (Homo sapiens) (P14416 whole entry, looked up): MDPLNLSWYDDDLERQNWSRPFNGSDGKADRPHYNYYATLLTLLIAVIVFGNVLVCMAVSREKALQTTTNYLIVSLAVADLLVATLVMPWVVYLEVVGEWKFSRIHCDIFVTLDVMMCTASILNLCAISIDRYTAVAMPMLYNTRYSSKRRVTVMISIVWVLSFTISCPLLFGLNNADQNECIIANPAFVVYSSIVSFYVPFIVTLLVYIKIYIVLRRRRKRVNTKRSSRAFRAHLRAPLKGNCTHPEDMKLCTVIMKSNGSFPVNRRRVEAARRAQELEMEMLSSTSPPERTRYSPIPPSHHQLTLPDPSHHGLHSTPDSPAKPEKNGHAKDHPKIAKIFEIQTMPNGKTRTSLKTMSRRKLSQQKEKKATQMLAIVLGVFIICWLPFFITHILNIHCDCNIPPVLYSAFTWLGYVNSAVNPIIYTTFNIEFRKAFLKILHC
How it was run: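 HEK293 cells stably expressing DRD2 were cultured 24 h at 37 C, then given Ro20-1724 (0.1 mM final) and compounds for 10 min at room temperature. NKH477 (200nM) was then added for 30 min. cAMP was read by HTRF.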

[17] = target: D(2) dopamine receptor (Homo sapiens) (UniProt P14416); assay: Dopamine D2 receptor (DRD2) small molecule antagonists, cell-based qHTS assay (AID 1963595; active = well fitted inhibition curve with a large enough effect in the signal ratio in the repeat runs, with a control signal flat; the % refers to the signal ratio; also: potency is read from the fitted curve at half-maximal effect)
How it was run: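 Antagonist mode in DRD2-HEK293 cells: after compound addition with 0.1 mM Ro20-1724, cells received quinpirole (12 nM) and NKH477 (200 nM) for 30 min at room temperature; HTRF cAMP read after 1 h detection.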

[18] = p53 small molecule agonists, cell-based qHTS assay with human liver microsomes (AID 1963577)
How it was run: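 p53RE-bla cells, 4,000/well, compound added after 5 h, with human liver microsomes 0.5 mg/mL and NADPH 0.5 mg/mL final; 16 h at 37 C, then LiveBLAzer 2 h RT, fluorescence.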

[19] = p53 small molecule agonists, cell-based qHTS assay with human liver microsomes: qHTS cell viability counter screen (AID 1963579); also: nearly all actives have a fitted effect of over 45% in size
How it was run: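 p53RE-bla cells, 4,000/well, dosed 5 hours after plating, with human liver microsomes (0.5 mg/mL final) plus NADPH (0.5 mg/mL final), 16 hours at 37 C. Viability read as CellTiter-Glo luminescence after 30 min at room temperature.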

[20] = target: 5-hydroxytryptamine receptor 2A (Homo sapiens) (UniProt P28223); assay: 5-hydroxytryptamine receptor 2A (HTR2A) small molecule antagonists, cell-based qHTS assay (AID 1963586); also: nearly all actives have a fitted effect of over 45% in size
How it was run: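 Antagonist-mode intracellular calcium assay: DOI (4 nM) added after 5 min compound pre-incubation at room temperature to dye-loaded HTR2A-CHO cells. Fluorescence followed for 3 min, sampled every second.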

Measured: Potency

OCCNCc1ccccc1
active: [2] 68.6 µM
not listed: [18] | [19] | [20]
inactive: all other assays above

CC1c2ccccc2CN1NC(=O)c1ccc(Cl)c(S(N)(=O)=O)c1 (stereo not drawn)
not listed: [15] | [17]
inactive: all other assays above

CCN(CC)c1ccc2c(-c3ccc(S(=O)(=O)O)cc3S(=O)(=O)[O-])c3ccc(=[N+](CC)CC)cc-3oc2c1
active: [1] 17.8 µM | [3] 45.1 µM | [9] 56.7 µM | [16] 24.5 µM
inactive: [2] | [4] | [19] | [8] | [10] | [12] | [13]

CC1OC(=O)C(C)OC1=O (stereo not drawn)
not listed: [7] | [18]
inactive: all other assays above

CC(C)[N+](C)(C)CC(O)COc1cccc2ccccc12 (stereo not drawn)
active: [14] 15 µM
not listed: [5] | [7] | [15] | [18]
inactive: all other assays above

CCCN(CCC)C(=O)C(CCC(=O)O)NC(=O)c1ccccc1 (stereo not drawn)
not listed: [9] | [10] | [11] | [16] | [18] | [19] | [20]
inactive: all other assays above

O=CCCc1ccccc1
not listed: [5] | [7] | [8] | [14] | [15] | [18]
inactive: all other assays above

CCc1cc(Cl)c(OC)c(C(=O)NC[C@@H]2CCCN2CC)c1O
inactive: [1] | [2] | [3] | [4] | [19] | [6] | [8] | [10] | [11] | [12]
active: [17] 0.0033 µM

O=C(Nc1ccccc1)c1cc([N+](=O)[O-])ccc1Cl
active: [2] 61.1 µM
not listed: [7] | [8] | [12] | [13] | [18]
inactive: all other assays above
